Source: PubChem BioAssay (National Center for Advancing Translational Sciences (NCATS))
KDM5B inhibitor: blocks human KDM5B histone demethylase activity; Potency, µM (doses to about 57.7 µM), hits mostly inhibitors; AID 1347165; 220,000 compounds, 2.6% hits; KDM5B demethylase, FDH-coupled NADH fluorescence (FDH is formaldehyde dehydrogenase); Q9UGL1; active = well fitted inhibition curve with a large enough effect; inconclusive = small, poorly fitted or top-dose-only effect; inactive = no such curve, though single readings can be large or run the other way; note: potency is the fitted concentration of half-maximal effect; 0% is about no effect; nearly all actives have a fitted effect of over 70% in size
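Coupled FDH/NAD⁺ fluorescence readout. KDM5BΔAP 200 nM final; compound titration, 10 min RT preincubation; substrate mix 12.5 µM H3K4me3, 25 µM 2-OG, 50 µM Fe(II), 100 µM ascorbate, 0.25 mM NAD⁺, 0.25 U/mL FDH; ΔRFU over 30 min.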
IP6K1 inh: inhibitors of human IP6K1 | activity change, % (series mostly up to about 58 µM) | IP6K1 kinase, ADP-Glo luminescence, 2 h; active compounds read low | 140,000 compounds, 0.81% hits; in the data active = activity change below about -25%; note: % is set by controls: 0 for no effect and ±100 for the full control effect
Target sequence (Q92551 whole entry, looked up): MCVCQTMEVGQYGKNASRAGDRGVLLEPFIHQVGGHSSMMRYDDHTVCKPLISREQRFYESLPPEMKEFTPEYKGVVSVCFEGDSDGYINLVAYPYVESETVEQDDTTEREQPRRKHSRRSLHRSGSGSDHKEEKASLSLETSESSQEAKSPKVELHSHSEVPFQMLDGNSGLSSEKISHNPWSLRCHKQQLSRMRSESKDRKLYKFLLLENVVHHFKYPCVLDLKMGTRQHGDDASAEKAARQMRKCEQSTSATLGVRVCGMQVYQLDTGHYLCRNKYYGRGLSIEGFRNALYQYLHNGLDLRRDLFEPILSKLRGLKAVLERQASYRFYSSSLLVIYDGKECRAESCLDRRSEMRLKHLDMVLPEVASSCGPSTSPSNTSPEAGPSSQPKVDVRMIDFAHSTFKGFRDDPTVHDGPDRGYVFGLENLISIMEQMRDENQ
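ADP-Glo luminescence measures ADP made by human IP6K1 during a 2 h RT reaction with ATP/IP6 (mix at 1.3 mM/130 uM); top library doses 57.5 and 19.1 uM final.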
* hit, by the source's call; i = inactive; ? = inconclusive; / = no result shown. The list is not random: actives were taken first. Their share in the collection is about 2.8%.

SMILES | KDM5B inhibitor | IP6K1 inh
COc1ccccc1-c1c(C)nn2c(SCC(=O)NCc3ccc(Cl)cc3)cc(C)nc12 | i | /
Cc1noc(C)c1-c1cc2c(cc(C)n2CCN(C)C)c(-c2ccccc2O)n1 | 32µM* | -6
COc1ccc(-c2cc3c(=O)n(CCNC(=O)c4ccc(C#N)cc4)ccn3n2)cc1 | ? | -11
COc1ccc(OCC2(C)COc3ccc(C(=O)NCc4ccco4)cc3N2)cc1 (stereo not drawn) | 18µM* | -6
O=C(NCC1Cn2cccc2CN1Cc1ccccc1)Nc1ccccc1 (stereo not drawn) | / | -10
Cc1nc(CN2C[C@H](C(=O)NCc3cccc(F)c3)C[C@@H]2c2ccc(F)cc2)cs1 | ? | 15
COc1ccc(CCNC(=O)c2ccc3nccn3c2)cc1 | / | -13
Cc1oc2ccccc2c1CNC(=O)NCc1cccs1 | / | 13
COc1ccccc1-c1cc2c(nc1OC)nc(CC1CC1)n2C | 40µM* | 13
Cc1nc(NC2CC(c3nnc(CO)n3C3CC3)C2)c2sccc2n1 (stereo not drawn) | i | 16
Cc1nn2c(c1-c1ccccc1-c1ccccc1)N(C(=O)COc1ccccc1)CCC2 | i | 17
CCNc1ncnc2sc3c(c12)CCN(Cc1ccncc1)C3 | 25µM* | -8
CCN1C(=O)CCN(Cc2ccc(C)c(C)c2)CC12CCOCC2 | i | -9
CC(C)NC(=O)c1ccc2c(c1)C1(CCN(CC3CC3)C1)CN2Cc1ccccc1 (stereo not drawn) | 28µM* | 14
O=C(CCC[C@@H]1[C@H]2CCCN3CCC[C@@H](CN1C(=O)c1ccccc1)[C@@H]23)NCc1ccccc1 | i | -15
COc1ccc(-c2nc3c(c(=O)[nH]2)CCN(C(=O)Nc2ccc4c(c2)CCC4)C3)cc1 | i | 8
CN(C)C(=O)c1cc(Br)cn2ccnc12 | 35µM* | -6
CCOc1nccn2c(-c3ccc(CN4CCN(C(C)=O)CC4)cc3)cnc12 | ? | -20
CCOc1ccc(CC(=O)N[C@@H]2CN(c3ccncn3)C[C@H]2CN(C)C)cc1 | i | -8
CCOCCn1cnc(-c2ccccc2)c1-c1ccccc1OCC(N)=O | i | 8
Cc1cccc(CN(C(=O)c2ccco2)c2ccc(CC(=O)N(C)Cc3ccccc3)cc2)c1 | 28µM* | 5
COc1nccnc1NC1CCN(C(=O)c2ccco2)CC1 | 25µM* | 10
CC(C)CCN1CCOc2cc(C(=O)NCc3cccs3)ccc2C1 | i | -13
Cn1cnc2cc(-c3ccc(CO)cc3)cc(C(=O)NCc3cccnc3)c21 | ? | 37
Cc1c(C)n(C)c2ccc(C(=O)N3CCN(c4ccccn4)CC3)cc12 | i | /
SMILES | KDM5B inhibitor | IP6K1 inh
O=C(NCc1cc(F)cc(F)c1)c1nc(-c2ccc(F)cc2)c2ccccn12 | ? | 25
O=C(Cc1ccsc1)N1CCC([C@@H]2CNC[C@H]2CO)CC1 | i | 6
CSc1ccc(Cl)c(C(=O)Nc2cc(C)cc(C)c2)c1 | i | /
COc1cccc(NC(=O)c2ccc3c(c2)NC(C)(CNc2ccccc2)CO3)c1 (stereo not drawn) | 13µM* | 23
Cn1ncc2c(C(=O)NCc3cccc(Cl)c3)cc(-c3ccc(Cl)cc3Cl)nc21 | / | 12
Cn1ncc2c(C(=O)NCc3cccnc3)cc(-c3ccc(Cl)cc3Cl)nc21 | 79µM* | -12
COCC(=O)Nc1ccc(-c2noc([C@@H]3CCCN3Cc3cccnc3)n2)cn1 | i | 12
COc1ccccc1-c1nc(C(=O)N2CCCC2)n2ccncc12 | ? | -19
CSc1ccc(-c2ccc(C(=O)O)cc2)cc1 | i | -24
O=C(NCc1nnc2ccc(-c3ccccc3)nn12)c1cc(Cl)ccc1F | 25µM* | 1
Cc1cccc(NC(=O)c2cc3c(=O)n4ccccc4nc3n2C)c1C | ? | 5
CN(C)c1ncc2c(n1)C(C)(C(=O)NCCOc1ccccc1)CCC2 (stereo not drawn) | 32µM* | 5
COCCC(=O)N1CCCn2cc(-c3cccc(C#N)c3)nc21 | 22µM* | 11
COc1ccc2c(c1)CCN=C2C[C@H]1CN(C(=O)Cc2cccs2)CC[C@H]1CC(=O)O | 35µM* | -4
COc1nccnc1NC1CCN(C(=O)c2ccccc2)CC1 | 32µM* | -5
Cc1ccccc1C(=O)NC1CCCN(c2nc3ncccc3o2)C1 (stereo not drawn) | i | 7
Cc1ccc(-c2ccc3nnc(CNC(=O)c4ccc(F)cc4)n3n2)cc1 | 25µM* | 5
COc1ccc(-c2cc3c(ccn3C)c(C(=O)NCCC(N)=O)n2)cc1OC | 35µM* | -4
CCCCN(C)CCNC(=O)c1cc2c(=O)n(C)c3ccccc3c2n1C | i | 28
CCn1ccc(C(=O)N2CCCn3cc(-c4cccc(C#N)c4)nc32)n1 | ? | -11
CN(C)c1cc(=O)c2ccnc(-c3ccccc3F)c2o1 | i | -20
COc1cc(NC(=O)c2cc3c(N4CCSCC4)nc(C)cn3n2)cc(OC)c1OC | 22µM* | 0
O=Cc1cc(Cl)c(OCc2ccc(C(=O)O)cc2)c(Cl)c1 | i | /
CN1CCN(C(=O)C2CCc3nnc(C4CC4)n32)CC1 (stereo not drawn) | / | 10
Cc1noc(C)c1-c1cc2cc(C(C)C)oc2c(-c2cccc(CO)c2)n1 | ? | 3
SMILES | KDM5B inhibitor | IP6K1 inh
COc1cc2c(cc1OC)C(C[C@H]1CN(C(=O)c3ccc(F)cc3)CC[C@H]1CC(=O)O)=NCC2 | i | -1
CCn1ccc(C(=O)NCC2Cn3cccc3C(=O)N2Cc2ccccc2)n1 (stereo not drawn) | i | 4
CCCc1noc(-c2cccn3c(CNC(=O)C4CCCCC4)nnc23)n1 | ? | 6
COc1ccc(N2CCN(C(=O)CCc3ccnc(N4CCOCC4)c3)CC2)cc1 | ? | 14
CCn1ccc2sc(C)c(C(=O)NCCC(C)C)c2c1=O | i | 16
CCCc1cc(=O)[nH]c(SCc2nnc(-c3ccc(OCC)cc3)o2)n1 | i | /
COc1ccc2c(c1)CCN=C2C[C@H]1CN(C(=O)c2ccccc2)CC[C@H]1CC(=O)O | 28µM* | 21
CCn1nc(CC(C)C)cc1C(=O)N1C[C@@H](NC(C)=O)[C@H](C(C)C)C1 | 35µM* | -6
COc1ncccc1-c1ccnc(-c2nnc(C)n2-c2ccccc2)c1 | 32µM* | 5
Cc1cccc(CN2CCN(Cc3nc(-c4cccs4)oc3C)CC2CCO)n1 (stereo not drawn) | 25µM* | 3
COC[C@@H]1CN(Cc2cnn(C)c2C)C[C@H]1c1ccncc1 | i | -9
COCCNc1ncnc2c1CN(C1CCCC1)C(=O)CN2C | ? | 13
COCCN[C@@H]1C[C@@H]2c3[nH]c4ccccc4c3C[C@@H](C(=O)OC)N2[C@H](c2ccc(C(F)(F)F)cc2)C1 | ? | -7
COc1ccc(NC(=O)c2ccc3nc(-c4ccncc4)oc3c2)cc1 | / | -4
CCc1noc(-c2ccn3c(CNC(=O)c4ccc(OC)cc4)nnc3c2)n1 | 14µM* | 4
